Bioassay records: PubChem BioAssay, several laboratories
Rows were chosen to be rich in hits. Some 3.9% of all compounds tested hit in one or more screens of this group.
3CLpro inhibitor – SARS-CoV 3CLpro protease inhibition; P0C6X7; recombinant SARS-CoV 3CLpro, quenched FRET peptide cleavage; inhibition, % at 6 µM; 0.14% of 290,000 active; in the data active = inhibition above about 12%
Bead autofluor – counter-screen for toxin protease inhibitors: compound fluorescence; compound autofluorescence counterscreen, microsphere flow cytometry; active compounds read high; fluorescence intensity (no concentration beside the values); 3.1% of 360,000 active; AID 624483; in the data active = fluorescence intensity above about 16000; inconclusive = no clear call, values can overlap the other calls
CCHF vOTU inh – CCHFV vOTU protease inhibition; Pep-AMC fluorescence; inhibition, % at 11.5 µM; 0.55% of 370,000 active; AID 651958; in the data active = inhibition above about 30%; also: 0% = vehicle wells with enzyme and 100% = no enzyme wells
BoNT-F LC inh – blocks Botulinum neurotoxin F light chain protease; 0.22% of 360,000 active; inhibition, % at 10 µM; AID 588497; Multiplex microsphere protease cleavage assay, flow cytometry; in the data active = inhibition above about 35%, passing the limit was not always enough; inconclusive = no clear call, values can overlap the other calls; also: plate controls were buffer without enzyme for full effect and enzyme alone for no effect
Anthrax LF inh2 – inhibitors of Bacillus anthracis lethal factor protease; P15917; multiplex microsphere protease cleavage assay, LF; inhibition, % at 10 µM; 0.12% of 360,000 active; AID 588501; also: plate controls were buffer without enzyme for full effect and enzyme alone for no effect
Target sequence (P15917 whole entry, looked up): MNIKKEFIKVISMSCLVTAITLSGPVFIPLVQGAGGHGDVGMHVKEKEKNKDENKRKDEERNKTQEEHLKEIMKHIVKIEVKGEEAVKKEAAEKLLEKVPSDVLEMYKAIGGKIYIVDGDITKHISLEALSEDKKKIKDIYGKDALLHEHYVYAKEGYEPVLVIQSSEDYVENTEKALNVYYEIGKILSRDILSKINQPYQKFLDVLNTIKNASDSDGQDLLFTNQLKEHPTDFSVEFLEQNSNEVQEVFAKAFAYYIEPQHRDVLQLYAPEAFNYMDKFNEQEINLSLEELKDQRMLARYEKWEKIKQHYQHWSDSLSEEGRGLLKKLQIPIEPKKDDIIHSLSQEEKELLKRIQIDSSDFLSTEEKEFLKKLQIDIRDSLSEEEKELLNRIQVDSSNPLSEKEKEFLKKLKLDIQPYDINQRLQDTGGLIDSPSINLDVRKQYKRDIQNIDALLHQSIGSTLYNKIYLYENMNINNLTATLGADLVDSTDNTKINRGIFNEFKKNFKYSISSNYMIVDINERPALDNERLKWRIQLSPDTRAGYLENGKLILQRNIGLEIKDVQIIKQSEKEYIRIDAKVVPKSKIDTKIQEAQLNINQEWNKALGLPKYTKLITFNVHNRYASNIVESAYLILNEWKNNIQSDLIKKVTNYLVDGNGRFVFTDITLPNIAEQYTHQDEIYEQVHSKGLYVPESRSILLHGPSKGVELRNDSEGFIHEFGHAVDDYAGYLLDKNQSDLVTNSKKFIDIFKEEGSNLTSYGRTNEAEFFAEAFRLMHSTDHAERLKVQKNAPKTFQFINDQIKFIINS
BoNT A protease – BoNT A light chain protease inhibition. multiplex microsphere protease substrate cleavage, flow cytometry. inhibition, % at 10 µM. 0.17% of 360,000 active. AID 588499; also: plate controls were buffer without enzyme for full effect and enzyme alone for no effect
The depositor's hits bear a star; ? = inconclusive; nt = no result given. Rule as the data show it, unless noted: active = inhibition above about 30%; inconclusive = no clear call, values can overlap the other calls; inactive = below that.

SMILES | 3CLpro inhibitor | Bead autofluor | CCHF vOTU inh | BoNT-F LC inh | Anthrax LF inh2 | BoNT A protease
S=C(NCCc1ccccc1)N1Cc2cc(N3CCCCC3)ccc2-n2nncc2C1 | nt | 32547* | 11.6 | 70.4* | -6.6 | -20.1
CCCCCNCc1cccn1C | -1.0 | 6142 | -1.7 | -0.2 | -4.7 | -0.4
COC(=O)[C@]12CCCCC=C1N(Cc1ccc3c(c1)OCO3)C(=O)[C@H](CC(=O)NCCC(C)C)C2 | nt | nt | 22.8 | nt | nt | nt
CC(NS(=O)(=O)c1ccc(NC(=O)N2CCCCC2)cc1)c1ccccc1 (stereo not given) | 4.9 | 6416 | -6.7 | -3.1 | 1.0 | -1.6
CCCC(=O)CN1C(=O)C2(OCCO2)c2ccccc21 | -10.6 | 22726* | -5.7 | 0.7 | -2.8 | -1.0
CSCCC(NC(=O)c1ccccc1)C(=O)NNC(=O)c1csc(N2CCOCC2)n1 (stereo not given) | 2.8 | 5703 | 6.0 | 2.9 | -1.9 | -0.4
CC(C)C(OC(=O)CN1C(=O)c2ccccc2C1=O)C(=O)NC1CCCCC1 (stereo not given) | -0.2 | 2964 | -0.1 | -8.2 | -13.9 | -5.0
CCOC(=O)c1cccc(NC(=O)c2ccco2)c1 | 2.0 | 23498* | -8.9 | -3.8 | 1.1 | ?
C=CCOc1nc2c(c(=O)n(C)c(=O)n2C)n1Cc1ccccc1Cl | 3.4 | 20534* | 2.5 | 7.4 | -6.1 | 5.8
Cc1[nH]n(-c2ccccc2)c(=O)c1C(c1ccc([N+](=O)[O-])cc1)c1c(C)[nH]n(-c2ccccc2)c1=O | -4.7 | 2358 | nt | 1.1 | 0.1 | 0.7
CCOC(=O)c1cccc(NC(=O)/C=C/c2cccc([N+](=O)[O-])c2)c1 | 3.5 | 19203* | 11.6 | 2.5 | -0.6 | 0.5
Cc1ccc(NC(=O)CCc2ccc(S(=O)(=O)N3CCOCC3)cc2)c(Cl)c1 | nt | 4230 | 4.2 | -10.9 | -1.7 | 0.5
FC(F)(F)c1cnc(/C=C/Nc2ccccc2Cl)c(Cl)c1 | 1.2 | 22771* | 2.9 | 1.9 | -1.4 | 1.8
CCn1c(Cc2ccccc2)nnc1SCC(=O)Nc1nc(C)c(C)s1 | 5.3 | 21539* | 2.5 | 5.5 | -0.3 | 2.0
Cc1nnc(NC(=O)C2=COCCO2)s1 | nt | 4960 | -2.5 | ? | 1.3 | 0.9
O=C(NC1CCCc2ccccc21)C1CCN(S(=O)(=O)N2CCCCCC2)CC1 (stereo not given) | 3.5 | 21253* | -6.6 | 5.5 | 3.4 | 3.2
Cc1ccc(S(=O)(=O)CC(C)N2CCOCC2)c(S(=O)(=O)CC(C)N2CCOCC2)c1 (stereo not given) | -2.9 | 23181* | 1.1 | -3.1 | 1.6 | -0.2
Cc1ccc(S(=O)(=O)N2[C@@H](c3ccc(F)cc3)C(C(=O)O)=CC[C@H]2c2ccc3c(c2)OCO3)cc1 | nt | 4231 | 1.0 | -5.2 | 1.1 | -0.1
Cn1c(=O)c2c(nc(SCCCO)n2Cc2ccccc2Cl)n(C)c1=O | 2.4 | 16181* | 1.4 | 1.8 | -2.0 | 0.9
NC(=O)c1ccsc1NC(=O)COC(=O)CCc1ccccc1 | nt | 3853 | 6.9 | -4.2 | -0.1 | -0.3
CN(C)c1ccc(NC(=O)c2sc(SCC(=O)Nc3nccs3)nc2N)cc1 | 0.7 | 23476* | 3.1 | -4.6 | -3.0 | -1.0
CCc1nc(Nc2ccncc2)c2oc3ccccc3c2n1 | -5.5 | 20587* | 1.4 | -1.7 | -1.3 | -0.1
CCN(CC)c1ccc(C=Nc2ccc(C)cc2)c(O)c1 | -0.7 | 4258 | 17.0 | 10.6 | 24.3 | 28.3
Cc1ccc(OCC2Cn3c(nc4c3c(=O)[nH]c(=O)n4C)O2)cc1 (stereo not given) | -3.8 | 20012* | -10.4 | 2.8 | -1.8 | 1.5
COc1cccc(-c2nc(CS(=O)(=O)CC(=O)NCCCOC(C)C)c(C)o2)c1 | 0.7 | 21662* | 6.3 | 1.4 | -3.7 | ?
SMILES | 3CLpro inhibitor | Bead autofluor | CCHF vOTU inh | BoNT-F LC inh | Anthrax LF inh2 | BoNT A protease
CCc1nc(C)cn1S(=O)(=O)c1ccc(Br)cc1 | -3.7 | 3746 | -6.4 | -9.8 | -17.3 | -10.0
C[C@H]1COc2cc(N3CCCC3)ccc2S(=O)(=O)N1 | nt | nt | -7.2 | nt | nt | nt
O=[N+]([O-])c1cccc(OCCCN2CCC(C(O)(c3ccccc3)c3ccccc3)CC2)c1 | nt | nt | -2.0 | nt | nt | nt
CN(C)c1ccc(/C=C/c2cc[n+]([O-])cc2)cc1 | 8.2 | nt | nt | nt | nt | nt
CCCCCCCCNC(=O)c1cnccn1 | -0.1 | 10727 | -13.4 | -4.8 | 0.2 | -1.0
CCOC(=O)c1ccc(NC(=O)N2CCN(S(C)(=O)=O)CC2)cc1 | -1.0 | 17414* | 8.8 | -5.9 | -5.9 | -3.4
COc1ccc(S(=O)(=O)Nc2ccc3ccccc3c2)cc1C | 5.5 | 25259* | 11.6 | -5.6 | 1.1 | -3.8
CN(C)S(=O)(=O)c1ccc(/C(O)=C2/C(=O)C(=O)N(Cc3cccnc3)C2c2cccs2)cc1 (stereo not given) | -2.0 | 5591 | 7.3 | -1.7 | 3.6 | 1.0
CCC1CCCCN1C(=O)N[C@@H](Cc1ccccc1)C(=O)O (stereo not given in full) | -0.8 | 23663* | -6.4 | -2.7 | -0.1 | 0.2
Cc1[nH]c(=O)[nH]c(=O)c1S(=O)(=O)NCC12CC3CC(CC(C3)C1)C2 | -2.4 | 21375* | -7.2 | -3.0 | 0.3 | ?
CCCOc1ccccc1Nc1nnc(C)c(=O)[nH]1 | -2.4 | 21083* | 9.1 | -6.7 | -3.5 | -5.1
CCOC(=O)C1CCN(S(=O)(=O)c2ccc(NC(=O)OC)cc2)CC1 | -6.7 | 3158 | -0.4 | -10.6 | 0.1 | 0.9
Cc1nc(CC(=O)N2CCN(c3cccc(C)c3C)CC2)cs1 | -0.6 | 20386* | -2.3 | -5.7 | 2.4 | -1.4
CCOC(=O)c1nnn(-c2nonc2N)c1CNC(C)C | -0.1 | 21205* | -7.8 | 0.9 | -1.7 | ?
Cc1c(/C=N/NC(=O)c2cc(=O)[nH]c(=O)[nH]2)c2ccccn2c1C(=O)c1ccccc1 | -8.5 | 19024* | -12.0 | 4.8 | 0.7 | 3.3
CCc1nc2ccc(C(=O)N3CCNC(=O)C3)cn2c1N(C)CCC(C)C | nt | 3537 | -3.4 | -1.2 | -6.4 | 0.0
CC(C)(C)OC(=O)n1cc(-c2ccccc2)c2c(-c3ccccc3)c(O)ccc21 | nt | nt | 10.0 | nt | nt | nt
CCC(O)(c1ccc(NC(=O)OC(C)(C)C)cc1)c1cc(OC)cc(OC)c1 (stereo not given) | nt | nt | 4.1 | nt | nt | nt
CCN(Cc1ccccc1)C(=O)COC(=O)c1cc(S(=O)(=O)Nc2ccccc2OC)ccc1O | nt | 6205 | 10.2 | -3.2 | -3.1 | -2.3
CC(=O)c1cccc(NC(=O)CN(c2ccccc2)S(C)(=O)=O)c1 | 2.8 | 4559 | 0.4 | -2.6 | 0.6 | 0.8
Cc1ccc(S(=O)(=O)NC2(C(F)(F)F)NC(=O)N(c3ccccc3F)C2=O)cc1 (stereo not given) | -3.2 | 5575 | -5.5 | -6.1 | -1.8 | -0.5
Cc1cccc(C)c1NC(=O)c1cccn(Cc2ccc3c(c2)OC(F)(F)O3)c1=O | -0.6 | 16867* | 4.5 | 7.0 | -13.0 | 10.0
CCc1nn(CC(=O)NCc2ccccc2Cl)c(=O)c2cccn12 | -6.9 | 5964 | -2.5 | -3.0 | 2.2 | -0.3
CN(C)CCNC(=O)Nc1ccc(Cl)c(Cl)c1 | 6.1 | 24214* | -6.9 | -1.4 | -0.7 | -2.2
C=CCNC(=S)Nc1sc2c(c1C(=O)OCC)CC(C(C)C)OC2 (stereo not given) | 5.9 | 22389* | -2.4 | 0.1 | 0.3 | 0.5
O=C(c1ccccc1)N1CCN(c2ccc([N+](=O)[O-])c(NCc3cccnc3)c2)CC1 | -7.3 | 2462 | 12.1 | -1.4 | -1.5 | 0.7
Cc1cccc(OCC(=O)O/N=C(\N)c2ccncc2)c1 | 3.1 | 3740 | 5.4 | -14.5 | -11.5 | -1.7
O=C1C(Cc2ccccc2O)NC(=S)N1c1ccccc1 (stereo not given) | -1.2 | 4724 | 17.9 | 2.8 | -3.1 | -0.3
